Several values for one entry are separate records, joined by “and”; a condition that tells them apart may be missing. Equal values may be shown once. Records with an inconclusive call do not appear. A number with no mark means an inactive call. Activity calls are given as the source filed them. The call rests on the fitted dose curve; in most records, active means well fitted curve in the direction sought with a large enough effect in the repeat runs; inconclusive means weak or mixed curves; inactive means no such curve, though single readings can be large; an effect the other way counts as inactive or inconclusive.
Assay: qHTS assay for identifying genotoxic compounds that show differential cytotoxicity against isogenic chicken DT40 cell lines with known DNA damage response pathways - wild type cell line (AID 743012); further: nearly all actives have a fitted effect of over 60% in size
Conditions: DT40 wild type chicken cells viability, CellTiter-Glo, 40 h; series mostly up to 68.4 µM; activity change, negative = cytotoxicity: at the top concentration
How it was run: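 Using parental DT40 (300 cells/well), compounds delivered in DMSO incubate 40 h at 37 C/5% CO2. CellTiter-Glo reagent then stands 30 min at room temperature, and luminescence gives cell viability.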
On the % scale 0 is the no-effect control and ±100 the full control effect; potency means the concentration at half of the fitted maximal effect.

| Compound | activity change, negative = cytotoxicity | Potency |
| --- | --- | --- |
| O=C1CCCN1C1CCCCC1 | -9.09% |  |
| O=C(O)CNC(=O)c1ccc([N+](=O)[O-])cc1 | 10.7% |  |
| CC/C=C\CC/C=C/C(OCC)OCC |  | 43.3 µM (active) |
| Nc1ccc(S(=O)(=O)Nc2ccnn2-c2ccccc2)cc1 | 3.47% [at 31.4 µM] |  |
| c1ccc(CC2=NCCN2)cc1 | 4.22% [at 31.4 µM] |  |
| COC(=O)[C@@H](N)Cc1ccc(O)c(O)c1 |  | 29.8 µM (active) |
| Cn1c(N)c(N=O)c(=O)n(C)c1=O | 19.7% [at 95 µM] |  |
| CCSC(=O)N(CC(C)C)CC(C)C | -1.6% |  |
| CC(=O)OCC(CCn1cnc2cnc(N)nc21)COC(C)=O | 11% |  |
| CN1CC(=O)NC1=N | 4.63% |  |
| CCC=O | 8.12% [at 95 µM] |  |
| CC(=O)OCC(=O)[C@@]1(O)CCC2C3CCC4=CC(=O)CC[C@]4(C)C3[C@@H](O)C[C@@]21C (some centres not stated) | 0.351% |  |
| O=C(O)CCCl | 5.81% [at 95 µM] |  |
| CN1CCCC1 | 4.65% |  |
| CCc1ccc(O)c(OC)c1 | 15.1% |  |
| O=C1NC(=O)[C@@]2(CCOc3ccc(F)cc32)N1 | 4.04% |  |
| Cc1cc2c(cc1S(N)(=O)=O)S(=O)(=O)CCC2 | 20.2% [at 31.4 µM] |  |
| CC(C)(C)NCCNC(C)(C)C | -8.48% |  |
| N=C(N)c1ccc2cc(OC(=O)c3ccc(N=C(N)N)cc3)ccc2c1 | 10.8% |  |
| C[N+](C)(C)CCCCCC[N+](C)(C)C | -0.308% |  |
| NS(=O)(=O)c1ccc(C(=O)O)cc1 | 13.9% |  |
| CCCCC/C=C\CCC=O | -4.54% |  |
| CC(C)CCCC(C)N (configuration not stated) | 0.663% |  |
| CC(=O)Nc1ccc(S(N)(=O)=O)cc1 | 9.36% |  |
| CCN(Cc1ccncc1)C(=O)C(CO)c1ccccc1 (configuration not stated) | 1.26% |  |
| CCN1CCC[C@H]1CNC(=O)c1cc(S(N)(=O)=O)ccc1OC | 2.82% |  |

Assay: qHTS assay for identifying genotoxic compounds that show differential cytotoxicity against isogenic chicken DT40 cell lines with known DNA damage response pathways - Rev3 mutant cell line (AID 743014); further: nearly all actives have a fitted effect of over 55% in size
Conditions: chicken DT40 Rev3-/- viability, CellTiter-Glo, 40 h; series mostly up to 68.4 µM; activity, negative = cytotoxicity: at the top concentration

| Compound | Potency | activity, negative = cytotoxicity |
| --- | --- | --- |
| CN(C)CCCN1c2ccccc2CCc2ccc(Cl)cc21 | 7.5 µM (active) and 6.86 µM (active) |  |
| CCN(CC)CCNC(=O)c1cc(S(C)(=O)=O)ccc1OC |  | 10.1% [at 31.4 µM] |
| C=CCCCCCCCCC=O |  | -19% |
| C[N+](C)(C)CC(O)CC(=O)[O-] (configuration not stated) |  | 4.84% |
| O=C1CCCN1C1CCCCC1 |  | -8.58% |
| O=C(O)CNC(=O)c1ccc([N+](=O)[O-])cc1 |  | -1.75% |
| Nc1ccc(S(=O)(=O)Nc2ccnn2-c2ccccc2)cc1 |  | 16.2% [at 31.4 µM] |
| c1ccc(CC2=NCCN2)cc1 |  | -0.331% [at 31.4 µM] |
| Cn1c(N)c(N=O)c(=O)n(C)c1=O |  | 3.56% [at 95 µM] |
| O=C(O)CCCl |  | -2.11% [at 95 µM] |
| CCc1ccc(O)c(OC)c1 |  | -1.98% |
| Cc1cc2c(cc1S(N)(=O)=O)S(=O)(=O)CCC2 |  | -0.777% [at 31.4 µM] |
| CC(C)CCCC(C)N (configuration not stated) |  | -0.117% |
| CCN(Cc1ccncc1)C(=O)C(CO)c1ccccc1 (configuration not stated) |  | 3.82% |

Assay: qHTS assay for identifying genotoxic compounds that show differential cytotoxicity against isogenic chicken DT40 cell lines with known DNA damage response pathways - Rad54/Ku70 mutant cell line (AID 743015); further: nearly all actives have a fitted effect of over 60% in size
Conditions: DT40 Rad54/Ku70 mutant viability, CellTiter-Glo, 40 h; series mostly up to 66.8 µM; activity change, negative = cytotoxicity: at the top concentration

| Compound | Potency | activity change, negative = cytotoxicity |
| --- | --- | --- |
| CN(C)CCCN1c2ccccc2CCc2ccc(Cl)cc21 | 9.44 µM (active) and 7.7 µM (active) |  |
| C/C=C(\C)C#N |  | -1.41% |
| NCCc1cnc[nH]1 |  | 7.05% |
| CCN(CC)CCNC(=O)c1cc(S(C)(=O)=O)ccc1OC |  | 8.6% [at 30.7 µM] |
| N=C(N)c1ccccc1 |  | 4.72% |
| Cc1[nH]c(=O)c(C#N)cc1-c1ccc2nccn2c1 |  | -1.31% |
| CCOC(=O)[C@H](CCc1ccccc1)N[C@@H](C)C(=O)N1[C@H](C(=O)O)C[C@@H]2CCC[C@@H]21 |  | 8.46% |
| CCCN1CCCC[C@H]1C(=O)Nc1c(C)cccc1C |  | 0.0754% |
| CCn1ccnc1CC1COc2ccccc2O1 (configuration not stated) |  | -0.707% |
| CC(C)(CC(=O)O)C(=O)O |  | 1.53% |
| NC(=O)Nc1ccccc1 |  | 13.2% |
| C=CCCCCCCCCC=O |  | -19.3% |
| C[N+](C)(C)CC(O)CC(=O)[O-] (configuration not stated) |  | -8.87% |
| O=C1CCCN1C1CCCCC1 |  | -17.5% |
| CC/C=C\CC/C=C/C(OCC)OCC | 61.1 µM (active) |  |
| Nc1ccc(S(=O)(=O)Nc2ccnn2-c2ccccc2)cc1 |  | 3.28% [at 30.7 µM] |
| c1ccc(CC2=NCCN2)cc1 |  | 3.95% [at 30.7 µM] |
| COC(=O)[C@@H](N)Cc1ccc(O)c(O)c1 | 33.5 µM (active) |  |
| Cn1c(N)c(N=O)c(=O)n(C)c1=O |  | 14.2% [at 95.1 µM] |

| Compound | Potency | activity change, negative = cytotoxicity |
| --- | --- | --- |
| CCSC(=O)N(CC(C)C)CC(C)C |  | 9.99% |
| CC(=O)OCC(CCn1cnc2cnc(N)nc21)COC(C)=O |  | 7.56% |
| CN1CC(=O)NC1=N |  | 17.4% |
| CCC=O |  | 5.2% [at 95.1 µM] |
| CC(=O)OCC(=O)[C@@]1(O)CCC2C3CCC4=CC(=O)CC[C@]4(C)C3[C@@H](O)C[C@@]21C (some centres not stated) |  | 0.648% |
| CN1CCCC1 |  | -4.36% |
| CCc1ccc(O)c(OC)c1 |  | 18.5% |
| O=C1NC(=O)[C@@]2(CCOc3ccc(F)cc32)N1 |  | 12.2% |
| Cc1cc2c(cc1S(N)(=O)=O)S(=O)(=O)CCC2 |  | 5.32% [at 30.7 µM] |
| CC(C)(C)NCCNC(C)(C)C |  | -12.6% |
| N=C(N)c1ccc2cc(OC(=O)c3ccc(N=C(N)N)cc3)ccc2c1 |  | 4.29% |
| C[N+](C)(C)CCCCCC[N+](C)(C)C |  | 4.4% |
| NS(=O)(=O)c1ccc(C(=O)O)cc1 |  | 5.13% |
| CCCCC/C=C\CCC=O |  | 2.08% |
| CC(C)CCCC(C)N (configuration not stated) |  | 2.36% |
| CC(=O)Nc1ccc(S(N)(=O)=O)cc1 |  | -2.3% |
| CCN(Cc1ccncc1)C(=O)C(CO)c1ccccc1 (configuration not stated) |  | 6.25% |
| CCN1CCC[C@H]1CNC(=O)c1cc(S(N)(=O)=O)ccc1OC |  | 11.1% |

Assay: qHTS assay to identify small molecule antagonists of the androgen receptor (AR) signaling pathway - cell viability counter screen (AID 743033; further: nearly all actives have a fitted effect of over 45% in size)
Conditions: AR-bla HEK293 viability, CellTiter-Glo luminescence, 16 h; series mostly up to 58.5 µM; activity change, negative = cytotoxicity: at the top concentration

| Compound | Potency | activity change, negative = cytotoxicity |
| --- | --- | --- |
| CN(C)CCCN1c2ccccc2CCc2ccc(Cl)cc21 | 24.5 µM (active) |  |
| C/C=C(\C)C#N |  | 5.68% |
| NCCc1cnc[nH]1 |  | 8.61% |
| N=C(N)c1ccccc1 |  | 13.2% |
| Cc1[nH]c(=O)c(C#N)cc1-c1ccc2nccn2c1 |  | 2.28% |
| CCOC(=O)[C@H](CCc1ccccc1)N[C@@H](C)C(=O)N1[C@H](C(=O)O)C[C@@H]2CCC[C@@H]21 |  | -0.61% |
| CCCN1CCCC[C@H]1C(=O)Nc1c(C)cccc1C |  | 5.63% |
| CCn1ccnc1CC1COc2ccccc2O1 (configuration not stated) |  | 8.37% |
| CC(C)(CC(=O)O)C(=O)O |  | 12.3% |
| NC(=O)Nc1ccccc1 |  | 0.258% |
| C=CCCCCCCCCC=O |  | 1.91% |
| O=C1CCCN1C1CCCCC1 |  | 0.633% |
| O=C(O)CNC(=O)c1ccc([N+](=O)[O-])cc1 |  | 5.39% |
| CC/C=C\CC/C=C/C(OCC)OCC |  | -5.28% |
| Nc1ccc(S(=O)(=O)Nc2ccnn2-c2ccccc2)cc1 |  | -10.4% [at 27 µM] |
| COC(=O)[C@@H](N)Cc1ccc(O)c(O)c1 |  | 0.521% |
| Cn1c(N)c(N=O)c(=O)n(C)c1=O |  | 1.85% [at 78.9 µM] |
| CCSC(=O)N(CC(C)C)CC(C)C |  | 0.393% |

| Compound | Potency | activity change, negative = cytotoxicity |
| --- | --- | --- |
| CC(=O)OCC(CCn1cnc2cnc(N)nc21)COC(C)=O |  | 6.54% |
| CN1CC(=O)NC1=N |  | -4.39% |
| CCC=O |  | 1.48% [at 78.9 µM] |
| CC(=O)OCC(=O)[C@@]1(O)CCC2C3CCC4=CC(=O)CC[C@]4(C)C3[C@@H](O)C[C@@]21C (some centres not stated) |  | -1.82% |
| O=C(O)CCCl |  | -5.68% [at 78.9 µM] |
| CN1CCCC1 |  | 3.27% |
| CCc1ccc(O)c(OC)c1 |  | -18.2% |
| O=C1NC(=O)[C@@]2(CCOc3ccc(F)cc32)N1 |  | -8.97% |
| CC(C)(C)NCCNC(C)(C)C |  | -19.8% |
| N=C(N)c1ccc2cc(OC(=O)c3ccc(N=C(N)N)cc3)ccc2c1 |  | 9.94% |
| C[N+](C)(C)CCCCCC[N+](C)(C)C |  | 4.46% |
| NS(=O)(=O)c1ccc(C(=O)O)cc1 |  | 2.35% |
| CCCCC/C=C\CCC=O |  | 5.35% |
| CC(C)CCCC(C)N (configuration not stated) |  | 2.93% |
| CC(=O)Nc1ccc(S(N)(=O)=O)cc1 |  | 1.57% |
| CCN(Cc1ccncc1)C(=O)C(CO)c1ccccc1 (configuration not stated) |  | 7.54% |
| CCN1CCC[C@H]1CNC(=O)c1cc(S(N)(=O)=O)ccc1OC |  | 3.01% |

Source: PubChem BioAssay (Tox21)
